We go through 40 targets from the supplement of paper PMC12819154, “High-throughput peptide-centric local stability assay extends protein–ligand identification to membrane proteins, tissues and bacteria” (Nature Structural & Molecular Biology, 2025).
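Also: lysate desalted by size exclusion to strip endogenous ATP, peptide intensities built from DIA-NN precursor signals, and peptides missing any value discarded before comparison.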

Compound in this test: Nc1ncnc2c1ncn2[C@@H]1O[C@H](COP(=O)(O)OP(=O)(O)OP(=O)(O)O)[C@@H](O)[C@H]1O [adenosine 5'-triphosphate]
Kind of test: log2 fold change of tryptic peptide abundance, ligand vs vehicle (limited proteolysis) (log2 ratio); higher = more trypsin-susceptible (destabilized). Particulars: ligand concentration: 5 mM; sample: E. coli desalted lysate; replicate design: treated before aliquoting. On the procedure:
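HT-PELSA: desalted E. coli K-12 BW25113 lysate (with 12 mM MgCl2) incubated with 5 mM ATP (pH 7) or water for 30 min at 25 C, then a 4 min trypsin pulse at 22 C. Peptides were quantified by DIA-MS (4 replicates). Value is the peptide log2 fold change (treated/control); negative = stabilized. Scale: negative = ligand-stabilized region.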
Consider “UniProt P00561 (peptide sequence: NKHIDLR, peptide start residue: 493)”, for which the log2 fold change was determined as 1.32.

As for “UniProt P06999 (peptide sequence: IYAYLSR, peptide start residue: 303)”, the log2 fold change is -2.25.

On to “UniProt P45522 (peptide sequence: TLVTLGMHPHQAQR, peptide start residue: 530)”, for which the log2 fold change worked out at 0.604.

In the case of “UniProt P25553 (peptide sequence: VAFGGKAVEGK, peptide start residue: 351)”, the log2 fold change turned out to be 1.48.

Regarding “UniProt P56579 (peptide sequence: MGIQLEQK, peptide start residue: 172)”, the log2 fold change is 0.509.

Regarding “UniProt P45799 (peptide sequence: SLQKPTILNVETVAR, peptide start residue: 4)”, the log2 fold change was -1.1.

Consider “UniProt P32173 (peptide sequence: DAPVVWVHDGERDHPTIALVNR, peptide start residue: 119)”, for which the log2 fold change is -0.372.

For “UniProt P76193 (peptide sequence: TGTPVKVINEPVKYSVEPNGMR, peptide start residue: 226)”, the log2 fold change was -0.912.

As to “UniProt P15031 (peptide sequence: TVFSVEAEIHPEPVSGRPMCLMR, peptide start residue: 233)”, the log2 fold change amounted to 1.33.

As for “UniProt P25516 (peptide sequence: KTLGLTGEEK, peptide start residue: 823)”, the log2 fold change is -0.721.

Turning to “UniProt P75796 (peptide sequence: VHGLLPGKDAAAR, peptide start residue: 430)”, the log2 fold change worked out at 1.01.

Consider “UniProt P77739 (peptide sequence: IGWQLELAAEK, peptide start residue: 152)”, for which the log2 fold change was -0.651.

In the case of “UniProt P64554 (peptide sequence: NGFSCQIETSGTHEVR, peptide start residue: 111)”, the log2 fold change was -0.431.

For “UniProt P37745 (peptide sequence: WVGVLLSADNK, peptide start residue: 98)”, the log2 fold change was -0.542.

For the target “UniProt P36566 (peptide sequence: TLSPDYPR, peptide start residue: 179)”, the log2 fold change is -1.28.

For “UniProt P33343 (peptide sequence: LSLITNDKITGNDK, peptide start residue: 95)”, the log2 fold change was -0.561.

For the target “UniProt P28904 (peptide sequence: LDVVNLISKDPR, peptide start residue: 199)”, the log2 fold change is -0.478.

For the target “UniProt P24203 (peptide sequence: ILLTKTDVAGEAEKLHER, peptide start residue: 155)”, the log2 fold change amounted to 1.26.

Consider “UniProt P32662 (peptide sequence: TMGKPPVDDDIPAEEQVR, peptide start residue: 75)”, for which the log2 fold change amounted to 0.514.

For the target “UniProt P75915 (peptide sequence: VLGSLYYR, peptide start residue: 10)”, the log2 fold change was determined as 0.747.

Turning to “UniProt P75824 (peptide sequence: AGVCGCCK, peptide start residue: 275)”, the log2 fold change amounted to 0.616.

Consider “UniProt P42632 (peptide sequence: IKALPTYR, peptide start residue: 593)”, for which the log2 fold change came out at 0.596.

For “UniProt P69789 (peptide sequence: LYSKAEYK, peptide start residue: 48)”, the log2 fold change was -1.96.

For “UniProt P76419 (peptide sequence: GGDCAPTREELLLAHK, peptide start residue: 304)”, the log2 fold change is -1.82.

Turning to “UniProt P07862 (peptide sequence: AWTTLGCK, peptide start residue: 244)”, the log2 fold change is -0.633.

“UniProt P45579 (peptide sequence: VAAAHAVHNGLTVLPQTEK, peptide start residue: 253)”: the log2 fold change was determined as 0.992.

In the case of “UniProt P30014 (peptide sequence: TAVLFCEIVNR, peptide start residue: 190)”, the log2 fold change was -2.04.

Regarding “UniProt P27129 (peptide sequence: DVEPMQEK, peptide start residue: 157)”, the log2 fold change is -0.645.

For “UniProt P52612 (peptide sequence: DRGQHVLLIMDSLTR, peptide start residue: 262)”, the log2 fold change is -1.35.

As for “MurD (peptide sequence: YLNGDNVR, peptide start residue: 359) (UniProt P14900)”, the log2 fold change was -1.33.

Take “UniProt P76226 (peptide sequence: IKPLLHQCVR, peptide start residue: 10)”: the log2 fold change was -1.62.

Turning to “UniProt P0AFU4 (peptide sequence: LMTASWPGNVR, peptide start residue: 344)”, the log2 fold change was -1.31.

With “UniProt P40719 (peptide sequence: RFTSDAAHELR, peptide start residue: 239)”, the log2 fold change is -2.75.

For “UniProt P76542 (peptide sequence: VAEDWFATR, peptide start residue: 108)”, the log2 fold change is -0.902.

In the case of “UniProt P02916 (peptide sequence: ETTAQPEGER, peptide start residue: 161)”, the log2 fold change was found to be 0.465.

On to “UniProt P0AD19 (peptide sequence: GLAMGTASHALGTAR, peptide start residue: 178)”, for which the log2 fold change was -0.978.

As for “UniProt P46889 (peptide sequence: FRDNPSPLTVVLGK, peptide start residue: 957)”, the log2 fold change is -1.51.

As for “UniProt P27848 (peptide sequence: GHALEAVAK, peptide start residue: 192)”, the log2 fold change worked out at 0.631.

As for “UniProt P32141 (peptide sequence: ASGGFAMLAVDQR, peptide start residue: 12)”, the log2 fold change is -0.432.

Turning to “UniProt P21420 (peptide sequence: HYFSSNDADDGDTTYAR, peptide start residue: 44)”, the log2 fold change was -0.336.
